# Tau ThT inhib: qHTS for Inhibitors of Tau Fibril Formation, Thioflavin T Binding; Potency, µM (top dose mostly 57.4 µM), for the others: top-dose activity, negative = inhibition, actives largely listed as inhibitors; recombinant tau K18 P301L, heparin-induced fibrillization, ThT fluorescence; Microtubule-associated protein tau (Homo sapiens), P10636; 270,000 tested, 2.1% active; also: nearly all actives have a fitted effect of over 55% in size
# Target sequence (P10636 561-689 P618L limits assumed): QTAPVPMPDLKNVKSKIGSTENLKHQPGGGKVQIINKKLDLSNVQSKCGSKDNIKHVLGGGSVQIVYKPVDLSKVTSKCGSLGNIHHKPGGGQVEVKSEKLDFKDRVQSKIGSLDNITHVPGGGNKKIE
#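 Aggregation was driven by heparin (20 uM final) acting on recombinant tau […] bearing P301L in 100 mM sodium acetate pH 7; fibrils were detected with Thioflavin T.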
# Tau fibril FP: qHTS for Inhibitors of Tau Fibril Formation, Fluorescence Polarization; K18 P301L tau heparin fibrillization, Alexa594 FP, 6 h; Microtubule-associated protein tau (Homo sapiens), P10636; 280,000 tested, 0.39% active; Potency, µM (top dose mostly 57.7 µM), without a hit: top-dose activity, negative = inhibition, actives largely listed as inhibitors; also: nearly all actives have a fitted effect of over 55% in size
#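 Recombinant K18 P301L […], labeled with Alexa 594 at 0.24 uM over 15 uM unlabeled; heparin inducer 20 uM final; 37 C, 6 hr; FP endpoint.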
# NPSR antagonist: qHTS Assay for Antagonists of the Neuropeptide S Receptor: cAMP Signal Transduction. Q6W5P4. CHO-NPSR cells, cAMP TR-FRET, antagonist mode. Potency, µM (doses to about 38.3 µM), without a hit: at the highest dose activity change, negative = inhibition, most hits filed as inhibitors. 220,000 tested, 1% active; also: nearly all actives have a fitted effect of over 50% in size
# Target sequence (Q6W5P4 whole entry, looked up): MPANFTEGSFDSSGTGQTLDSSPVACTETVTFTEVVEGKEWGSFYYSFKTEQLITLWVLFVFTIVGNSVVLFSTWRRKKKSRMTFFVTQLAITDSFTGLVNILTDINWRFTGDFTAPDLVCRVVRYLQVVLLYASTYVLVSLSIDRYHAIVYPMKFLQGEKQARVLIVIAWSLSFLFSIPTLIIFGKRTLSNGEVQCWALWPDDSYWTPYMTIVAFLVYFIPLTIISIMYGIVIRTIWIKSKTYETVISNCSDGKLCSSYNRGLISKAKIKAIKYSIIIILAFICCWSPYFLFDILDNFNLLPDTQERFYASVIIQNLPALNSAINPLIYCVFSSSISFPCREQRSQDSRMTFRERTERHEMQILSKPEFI
# ALDH1A1 inh: qHTS Assay for Inhibitors of Aldehyde Dehydrogenase 1 (ALDH1A1); Aldehyde dehydrogenase 1A1 (Homo sapiens), P00352; Purified ALDH1A1, NADH fluorescence, propionaldehyde substrate; Potency, µM (titrated, usually from 75.3 µM), for the others: top-dose activity, negative = inhibition, most hits filed as inhibitors; 220,000 tested, 7.3% active; AID 1030, 2008; active = well fitted inhibition curve with a large enough effect, not every such curve was filed as active; inconclusive = small, poorly fitted or top-dose-only effect, or another doubt; inactive = no such curve, though single readings can be large or run the other way;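 also: plate controls were no enzyme wells and a reference inhibitor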
# Tau fluor counter: Counterscreen qHTS for Inhibitors of Tau Fibril Formation, Fluorescence Polarization; tau K18 P301L Alexa594 fluorescence, heparin fibrillization; Potency, µM (highest dose often 57.7 µM), for the others: at the top dose activity change, negative = decrease; 280,000 tested, 0.93% active; AID 1463, 2008; also: nearly all actives have a fitted effect of over 55% in size
#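 Human tau K18 P301L (15 uM unlabeled, 0.24 uM Alexa 594-labeled) in 100 mM sodium acetate pH 7 with 20 uM heparin, 6 hr at 37 C. ThT 30 uM added, 1 hr ambient; Alexa 594 FP and total fluorescence read at 555/632 nm.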
# HPGD block: qHTS Assay for Inhibitors of HPGD (15-Hydroxyprostaglandin Dehydrogenase); purified HPGD, NADH fluorescence kinetic, PGE2 substrate; Potency, µM, inactives show at the highest dose activity change, negative = inhibition, hits mostly inhibitors; 15-hydroxyprostaglandin dehydrogenase [NAD(+)] (Homo sapiens), P15428; 150,000 tested, 4.3% active; AID 894, 2007; active = well fitted inhibition curve with a large enough effect, not every such curve was filed as active; inconclusive = small, poorly fitted or top-dose-only effect, or another doubt; inactive = no such curve, though single readings can be large or run the other way
#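 20 nM HPGD preincubated 15 min at room temperature with compound in 50 mM Tris-HCl pH 8, 0.01% Tween 20. Started with 1 mM NAD+ and 30 uM prostaglandin E2; NADH fluorescence (360/450 nm) read 5 times over 30-s intervals, last minus first.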
# Active calls of the source: *; ? = inconclusive; · = no result given; [ ] = dose if it differs, or a comment. In the library only some 9.5% were active in any assay of this set; here they are far more common. Unless noted, calls follow the shape of the dose curve; as a rule, active = well fitted curve in the direction sought with a large enough effect; inconclusive = small, poorly fitted or top-dose-only effect, or another doubt; inactive = no such curve, though single readings can be large; an effect the other way counts as inactive or inconclusive. Unless noted, % is scaled to controls: 0 for no effect and ±100 for the full control effect; potency is read from the fitted curve at half-maximal effect.
SMILES,Tau ThT inhib,Tau fibril FP,NPSR antagonist,ALDH1A1 inh,Tau fluor counter,HPGD block
COc1ccc2nc(NC(=O)C3CCCO3)sc2c1 (stereo unspecified),-12%,-9%,-4%,-9%,-7%,·
CCCNC(=O)c1ccc2snnc2c1,8%,6%,-5%[46.1 µM],?,11%,-16%
Cc1cc(C)cc(NC(=O)c2ccc([N+](=O)[O-])o2)c1,-19%,10%,-18%,-3%,-14%,·
O=C1c2nc3ccccn3c2C(=O)N1Cc1ccccc1,-3%,-5%,1%[46.1 µM],18µM*,1%,?
CS(=O)Cc1cc(Sc2ccccc2)nc(-c2ccncc2)n1 (stereo unspecified),0%,5%,0%,8.9µM*,3%,·
CCOC(=O)c1ccc(NC(=O)CN2C(=O)c3cccnc3Sc3ccccc32)cc1,-8%,-2%,·,·,-14%,·
Cc1c(NC(=S)N/N=C/c2cc([N+](=O)[O-])ccc2O)c(=O)n(-c2ccccc2)n1C,32µM*,-1%,16%,-14%,-26%,·
Clc1cccc(-c2nnc3n2CCCCC3)c1,4%,4%,6%,3%,2%,·
COc1cc(NC(=O)Nc2cccc([N+](=O)[O-])c2)cc(OC)c1,?,?,-22%,-3%,14µM*[quencher],·
COc1cccc(NC(=O)Cn2c(=O)n(CCc3cccc(C)c3)c(=O)c3ccccc32)c1,5%,?,·,·,-17%,·
COc1cc(-c2[nH]ncc2CN2CCCC2c2nonc2C)cc(OC)c1OC (stereo unspecified),-4%,2%,-24%,3%,-5%,·
CC(C)CO/N=C1/C[C@@H](O)[C@@H](O)[C@@H]2[C@@H]3C(=O)N(Cc4ccc5c(c4)OCO5)C(=O)[C@H]3CC[C@@H]12,-4%[11.5 µM],1%[11.6 µM],·,8%[13.5 µM],1%[11.6 µM],·
O=C1C=C(c2ccccc2)CC(c2cccs2)C1n1cnc([N+](=O)[O-])c1 (stereo unspecified),?,-3%,-26%[46.1 µM],?,-22%,-16%
CCOc1ccccc1CNCCCSc1nnnn1C,1%,3%,·,·,-3%,·
O=c1[nH]c(SCc2ccccc2)nc2c1CCCC2,7%,0%,·,·,-7%,·
CCCCn1c(/N=C/c2c[nH]c3ccccc23)nc2ccccc21,-4%,?,-9%[46.1 µM],25µM*,22µM*[quencher],-18%
N#C/C(=N/Nc1ccc(OC(F)(F)F)cc1)C(N)=S,6.3µM*,4%,?,?,?,·
CCN(CC)c1ccc(/C=C2\CCC(/C=C(\C#N)C(=O)Nc3ccccc3F)=C2N2CCOCC2)cc1,?,?,-18%,?,?,11µM*
O=C(c1c[nH]c(C(=O)N2CCN(Cc3ccccc3)CC2)c1)C1CCCCC1,-9%,-2%,-29%,7.9µM*,0%,·
O=C(Nc1ccc(S(=O)(=O)NC2CCCCC2)cc1)c1ccco1,1%,-9%,16%[46.1 µM],0%,-8%,13µM*
O=C(CSc1nnc(COc2ccc(Cl)cc2)o1)N1c2ccccc2CCc2ccccc21,-15%,-13%,-26%[46.1 µM],22µM*,-13%,2%
COc1ccc(-n2ncc(Cl)c(Cl)c2=O)cc1,?,-5%,-27%,10µM*,-21%,·
Cc1ccc(C(=O)CSc2cnc3ccccc3n2)cc1C,?,-8%,-6%,22µM*,-17%,22µM*
Cc1ccsc1CN1CCc2nc(Nc3ccccc3)ncc2C1,?,-3%,·,·,-27%,·
COc1cc(/C=C2/NC(=O)N(Cc3ccccc3F)C2=O)ccc1Oc1ccc([N+](=O)[O-])cn1,8%,-8%,-3%,0.22µM*,-16%,-8%
SMILES,Tau ThT inhib,Tau fibril FP,NPSR antagonist,ALDH1A1 inh,Tau fluor counter,HPGD block
O=C(CSc1ccc2c(c1)OCCO2)NCC1CCCO1 (stereo unspecified),-4%,5%,3%[46.1 µM],?,4%,16µM*
Cc1sc(-c2ccncc2)nc1OC(=O)c1cc(Cl)cc(Cl)c1,28µM*,-12%,-23%[46.1 µM],-1%,-15%,-24%
Cc1ccccc1C(=O)Oc1cc(-c2ccc3c(c2)OCO3)cc(=O)c2c(C)oc(C)c12,?,3%,·,·,-12%,·
COc1ccc2cc(C(c3nnnn3Cc3ccc(F)cc3)N3CCCCCC3)c(=O)[nH]c2c1 (stereo unspecified),?,0%,-25%[46.1 µM],?,-23%,?
Cc1cc(Cl)ccc1OCC(=O)N(Cc1ccc(N(C)C)cc1)CC1CCCO1 (stereo unspecified),?,2%,·,·,-19%,·
Cc1oc(/N=C/c2c(O)ccc3ccccc23)c(C#N)c1C,18µM*,?,1%[46.1 µM],35µM*,-30%,-13%
Cc1cc(-c2nc(C)c(C(=O)NN)s2)no1,-16%,-4%,-30%,10µM*,-13%,·
O=[N+]([O-])c1ccc(NC(=S)NCCc2ccc(Cl)cc2)cc1,?,13µM*,?,?,7.9µM*[quencher],-5%
COc1cccc(N=Nc2c(N)[nH]n3c(=O)c4c(nc23)CCCC4)c1,1.4µM*,3%,54%,1%,?,·
Cc1cc(C)cc(-n2ccnc2SCC(=O)Nc2ccc3c(c2)OCO3)c1,?,9%,·,·,-30%,·
COC(=O)C1=C(C)Nc2nnnn2C1c1ccc(Cl)cc1Cl (stereo unspecified),-7%,2%,0%[46.1 µM],8.9µM*,-10%,-7%
COCCCNC(=O)c1cc(C(=O)c2ccccc2Br)c[nH]1,5%,-3%,6%,?,2%,·
O=C(NCc1ccccn1)C1CCCN(Cc2cnn(-c3ccccc3)c2-n2cccc2)C1 (stereo unspecified),-5%,2%,-14%[46.1 µM],7%,1%,-2%
CCOC(=O)c1c(-c2ccc(OC)cc2)csc1NC(=O)C1CCCO1 (stereo unspecified),?,4%,45%,8.9µM*,-26%,·
C=CCn1c(Cc2cccc3ccccc23)n[nH]c1=S,2%,-2%,1%,-8%,2%,28µM*
O=C(NCc1cccs1)c1csc2c1CCCCC2,2%,6%,-4%[46.1 µM],?,-1%,22µM*
O=CN1CCc2scc[n+]2-c2ccccc21,?,?,-6%[46.1 µM],14µM*,-12%,-11%
CCn1c(Cl)c(C=O)s/c1=N\S(=O)(=O)c1ccccc1,8.9µM*,7.1µM*,10µM*,·,-27%,·
COc1cccc(N2CCN(C(=O)CCCCCNc3nc(=S)[nH]c4ccccc34)CC2)c1,?,7%,-11%,6%,?,·
CCCCCn1c(=O)[nH]c2cc(C(=O)N3CCN(CC)CC3)ccc2c1=O,-6%,-9%,-1%[46.1 µM],?,-8%,-12%
Cc1ccc(OCC(=O)N/N=C\c2ccc(C)o2)c(C)c1,-11%,8%,2%,?,-10%,·
Cc1ccc(C(=O)N2CCSCC2)cc1,-14%,-2%,-3%[46.1 µM],0%,-10%,0.28µM*
